An excerpt weighted towards active compounds, which were near 8.8% of everything screened.
KB-3-1 cytotox = kills parental KB-3-1 adenocarcinoma cells. KB-3-1 viability, CellTiter-Glo ATP luminescence, 72 h. Potency, µM (highest dose often 46.1 µM), most hits filed as cytotoxic. 400,000 tested, 1.4% active; note: potency is the fitted concentration of half-maximal effect; nearly all actives have a fitted effect of over 60% in size
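Using CellTiter-Glo luminescence, growth of non-resistant KB-3-1 adenocarcinoma cells is assessed 72 h after pin-tool compound addition at 37 °C. Normalized responses across the concentration series yield fitted curves.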
HT1080-NT tox = kills 2HG-producing HT-1080-NT fibrosarcoma cells | HT-1080-NT fibrosarcoma viability, CellTiter-Glo ATP luminescence, 48 h | Potency, µM (series often up to 46.1 µM), inactives show top-dose activity, negative = less viability, actives largely listed as cytotoxic | 360,000 tested, 1.6% active;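 note: NT is the 2HG producing partner of a matched IDH1 knockdown line; potency is the fitted concentration of half-maximal effect; 0% = DMSO-treated cells and -100% = media-only wells without cells; nearly all actives have a fitted effect of over 55% in size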
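HT-1080-NT; 750 cells/well; 5% FBS RPMI; 48 h compound, 37 degrees C; CellTiter-Glo luminescence; curve fitting and curve-class assignment.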
IL1B secr inh = inhibitors of inflammasome signaling (IL-1 beta secretion); activity change, % at 57.5 µM; 360,000 tested, 4.7% active; THP-1 LPS/ATP IL-1B secretion, AlphaLISA, 16 h; active compounds read low; in the data active = activity change below about -50%; inconclusive = mostly about -30% to -49%
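Secreted IL-1B measured by AlphaLISA bead assay after 16 h compound exposure of THP-1 cells; compounds (final up to 57.5 uM) added 1 h before LPS (250 ng/mL) and ATP (1.25 mM) stimulation; lower signal means less secretion.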
HT1080 IDH1KD tx = toxicity to HT-1080 IDH1 knockdown cells (counter line) | HT-1080 IDH1 knockdown viability, ATP luminescence, 48 h | Potency, µM (series often up to 46.1 µM), without a hit: top-dose activity, negative = toxicity, hits mostly cytotoxic | 360,000 tested, 2% active | AID 686971;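 note: potency is the fitted concentration of half-maximal effect; 0% = DMSO wells and -100% = cell-free medium wells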
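Using the IDH1-knockdown HT-1080 line run in the same batch and compound series as the NT line, viability after 48 h at 37 °C was determined by CellTiter-Glo luminescence and expressed as % activity.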
KB-V1 cytotox = kills drug-selected multidrug resistant KB-V1 cells. KB-V1 MDR cells viability, CellTiter-Glo, 72 h. 400,000 tested, 3.4% active. Potency, µM (titrated, usually from 46.1 µM), usual class: cytotoxic; note: potency is the fitted concentration of half-maximal effect; nearly all actives have a fitted effect of over 60% in size
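KB-V1, DMEM (no phenol red) + 10% FBS; cpd pin-transferred, titration series; 72 h, 37 degrees C; CellTiter-Glo, luminescence. Data normalized, curve-fit.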
The depositor's hits bear a star; ! = a repeat was not active. Unless noted, calls come from the whole dose curve; as a rule, active = well fitted curve in the direction sought with a large enough effect; inconclusive = small, poorly fitted or top-dose-only effect, or another doubt; inactive = no such curve, though single readings can be large; an effect the other way counts as inactive or inconclusive. Unless noted, % is set by controls: 0 for no effect and ±100 for the full control effect.

`CCC(=NCC1CCCO1)c1c(O)n(-c2ccccc2C)c(=O)[nH]c1=O` (stereo not drawn) gave KB-3-1 cytotox inactive, HT1080-NT tox 0%, IL1B secr inh -1, HT1080 IDH1KD tx 3% and KB-V1 cytotox inactive.
For FC(F)(F)c1ccc2c(c1)ncn2C1CCN(Cc2nnnn2C2CCCCC2)CC1 the results were KB-3-1 cytotox inconclusive, HT1080-NT tox -7%, IL1B secr inh inconclusive, HT1080 IDH1KD tx -3% and KB-V1 cytotox 7.3µM*.
C=C[C@@H]1C2=CCOC(=O)C2=CO[C@H]1O[C@@H]1O[C@H](CO)[C@@H](O)[C@H](O)[C@H]1O was read as KB-3-1 cytotox inactive, HT1080-NT tox 11%, IL1B secr inh 8, HT1080 IDH1KD tx 8% and KB-V1 cytotox inactive.
Screening CCCCCNC(=O)C(c1ccncc1)n1c(=O)c(-c2cc3ccccc3[nH]2)nc2ccccc21 (stereo not drawn) returned KB-3-1 cytotox inconclusive, HT1080-NT tox inconclusive, IL1B secr inh inconclusive, HT1080 IDH1KD tx 16µM* and KB-V1 cytotox inactive.
Cc1cc(OCC(=O)N2CCN(CC(=O)N3CCOCC3)CC2)c(C(C)C)cc1Cl was read as KB-3-1 cytotox inactive, HT1080-NT tox -6%, IL1B secr inh -17, HT1080 IDH1KD tx 0% and KB-V1 cytotox inactive.
CC1CCC(C(C)C)C(OC(=O)Cn2c(COc3ccccc3)[n+](C)c3ccccc32)C1 (stereo not drawn) was read as KB-3-1 cytotox 23µM*, HT1080-NT tox 12µM*, IL1B secr inh -105*, HT1080 IDH1KD tx 12µM* and KB-V1 cytotox inactive.
Screening CC=CC(C)=CC(C)C(=O)CC(O)CC1CC(=O)NC(=O)C1 (stereo not drawn) returned KB-3-1 cytotox inactive, HT1080-NT tox -14%, IL1B secr inh -13, HT1080 IDH1KD tx -17% and KB-V1 cytotox inactive.
Cc1ccc2c(C)cccc2c1 was read as KB-3-1 cytotox inactive, HT1080-NT tox -3%, IL1B secr inh 11, HT1080 IDH1KD tx 19% and KB-V1 cytotox inactive.
COc1ccc(CCNCc2c(OC)ccc3ccccc23)cc1 was read as KB-3-1 cytotox inactive, HT1080-NT tox inconclusive, IL1B secr inh -64*, HT1080 IDH1KD tx -24% and KB-V1 cytotox inactive.
`COc1cc(C2c3cc4c(cc3CC3COC(=O)C32)OCO4)cc(OC)c1OC` (stereo not drawn) gave KB-3-1 cytotox 0.92µM*, HT1080-NT tox 0.37µM*, IL1B secr inh 46, HT1080 IDH1KD tx 0.23µM* and KB-V1 cytotox 0.58µM*.
For Cc1cc(C=C2C(=O)N(C)C(=S)N(C)C2=O)c(C)n1C1CCCCC1 the results were KB-3-1 cytotox inactive, HT1080-NT tox 8%, IL1B secr inh -1, HT1080 IDH1KD tx 6% and KB-V1 cytotox inactive.
`CCOC(=O)c1ccc(NC(=O)N2C[C@@H]3C[C@@H](C2)c2cccc(=O)n2C3)cc1` gave KB-3-1 cytotox inactive, HT1080-NT tox 3%, IL1B secr inh 20, HT1080 IDH1KD tx 5% and KB-V1 cytotox inactive.
Cc1cc(OCC(=O)N2CCC(C(=O)O)(c3ccccc3)CC2)c2c(C)c(C)c(=O)oc2c1 was read as KB-3-1 cytotox inactive, HT1080-NT tox 0%, IL1B secr inh 18, HT1080 IDH1KD tx -6% and KB-V1 cytotox inactive.
Screening CCCc1nc(SC)ncc1C(=O)Nc1ccc(Cl)cc1C(=O)c1ccccc1 returned KB-3-1 cytotox inactive and KB-V1 cytotox inactive.
COc1cccc(-n2c(-c3ccoc3)nc3ccccc3c2=O)c1 was read as KB-3-1 cytotox inactive, HT1080-NT tox 5%, IL1B secr inh 3, HT1080 IDH1KD tx 1% and KB-V1 cytotox 15µM*.
For CCN1CCN(S(=O)(=O)c2ccc(Cl)c(C(=O)Nc3ccc(C(=O)N(CC)CC)cc3)c2)CC1 the results were KB-3-1 cytotox inactive, HT1080-NT tox 27%, IL1B secr inh 13, HT1080 IDH1KD tx -11% and KB-V1 cytotox inconclusive.
For NS(=O)(=O)c1ccc(N=Cc2c(O)n(C3CCCCC3)c(=O)n(C3CCCCC3)c2=O)cc1 the results were KB-3-1 cytotox inactive, HT1080-NT tox inconclusive, IL1B secr inh -100*, HT1080 IDH1KD tx inconclusive and KB-V1 cytotox inactive.
`COC(=O)C1=C(c2ccc(C(C)=O)cc2)C[C@@H]2CC[C@H]1N2C(=O)NCCO` gave KB-3-1 cytotox inactive, HT1080-NT tox 22%, IL1B secr inh 13, HT1080 IDH1KD tx 9% and KB-V1 cytotox inactive.
COc1cc(CC(C)N)c(OC)cc1I (stereo not drawn) was read as KB-3-1 cytotox inactive, HT1080-NT tox -8%, IL1B secr inh inconclusive, HT1080 IDH1KD tx -21% and KB-V1 cytotox inactive.
`CN1[C@@H]2CCC[C@H]1CC(=O)C2` gave KB-3-1 cytotox inactive, HT1080-NT tox 22%, IL1B secr inh 12, HT1080 IDH1KD tx 7% and KB-V1 cytotox inactive.
CC(C)c1oc(=O)cc2c1[C@@H](O)[C@H]1OC(=O)[C@@]3(C)CC[C@@H](O)[C@@]2(C)C13 (stereo partly drawn) was read as KB-3-1 cytotox 7.3µM*, HT1080-NT tox inconclusive, IL1B secr inh 62, HT1080 IDH1KD tx inconclusive and KB-V1 cytotox inactive.
Screening OC(CNCc1ccccc1)c1ccc(Cl)cc1 (stereo not drawn) returned KB-3-1 cytotox inactive, HT1080-NT tox -11%, IL1B secr inh -23, HT1080 IDH1KD tx -9% and KB-V1 cytotox inactive.
`Oc1cc2c(cc1CN1CCN(c3ccccc3F)CC1)OCO2` gave KB-3-1 cytotox inactive, HT1080-NT tox 8%, IL1B secr inh -24, HT1080 IDH1KD tx 0% and KB-V1 cytotox inactive.
CN(C)c1ccc(C=C2C(=O)NC(=S)NC2=O)cc1 was read as KB-3-1 cytotox inconclusive, HT1080-NT tox -24%, IL1B secr inh -102*, HT1080 IDH1KD tx inconclusive and KB-V1 cytotox inconclusive.
COc1ccccc1Sc1ccccc1CC(C)N (stereo not drawn) was read as KB-3-1 cytotox inactive, HT1080-NT tox -18%, IL1B secr inh -56*, HT1080 IDH1KD tx -16% and KB-V1 cytotox inactive.
Cc1cc(C=C2C(=O)NC(=S)NC2=O)c(C)n1C1CCCC1 was read as KB-3-1 cytotox inactive, HT1080-NT tox -22%, IL1B secr inh -53*, HT1080 IDH1KD tx inconclusive and KB-V1 cytotox inactive.
Screening Cc1cccc(-n2c(O)c(C=NCCCN3CCOCC3)c(=O)[nH]c2=O)c1C returned KB-3-1 cytotox inactive, HT1080-NT tox 12%, IL1B secr inh 7, HT1080 IDH1KD tx 0% and KB-V1 cytotox inactive.
COc1ccc(CCNC(C)CCc2ccc(OC)cc2)cc1 (stereo not drawn) was read as KB-3-1 cytotox inactive, HT1080-NT tox inconclusive, IL1B secr inh -64*, HT1080 IDH1KD tx -26% and KB-V1 cytotox inconclusive.
